The list is not random: actives were taken first. Their share in the collection is about 4.2%.
PLK1 PBD inh – qHTS for Inhibitors of PLK1-PDB (polo-like kinase 1 - polo-box domain): Primary Screen | Plk1 PBD binding of FITC phosphopeptide, fluorescence polarization | Potency, µM, hits mostly inhibitors | hit rate 2.8% among 360,000 | AID 720504, 2013; also: series mostly up to about 57 µM; nearly all actives have a fitted effect of over 65% in size
12-LOX inh – Primary qHTS assay for inhibitors of human arachidonate 12S-lipoxygenase (ALOX12): Round 2 | hit rate 1.1% among 580,000 | Potency, µM (doses to about 108 µM), usual class: inhibitors | AID 1671190, 2021 | purified 12hLO, xylenol orange hydroperoxide absorbance
Target sequence (P18054 whole entry, looked up): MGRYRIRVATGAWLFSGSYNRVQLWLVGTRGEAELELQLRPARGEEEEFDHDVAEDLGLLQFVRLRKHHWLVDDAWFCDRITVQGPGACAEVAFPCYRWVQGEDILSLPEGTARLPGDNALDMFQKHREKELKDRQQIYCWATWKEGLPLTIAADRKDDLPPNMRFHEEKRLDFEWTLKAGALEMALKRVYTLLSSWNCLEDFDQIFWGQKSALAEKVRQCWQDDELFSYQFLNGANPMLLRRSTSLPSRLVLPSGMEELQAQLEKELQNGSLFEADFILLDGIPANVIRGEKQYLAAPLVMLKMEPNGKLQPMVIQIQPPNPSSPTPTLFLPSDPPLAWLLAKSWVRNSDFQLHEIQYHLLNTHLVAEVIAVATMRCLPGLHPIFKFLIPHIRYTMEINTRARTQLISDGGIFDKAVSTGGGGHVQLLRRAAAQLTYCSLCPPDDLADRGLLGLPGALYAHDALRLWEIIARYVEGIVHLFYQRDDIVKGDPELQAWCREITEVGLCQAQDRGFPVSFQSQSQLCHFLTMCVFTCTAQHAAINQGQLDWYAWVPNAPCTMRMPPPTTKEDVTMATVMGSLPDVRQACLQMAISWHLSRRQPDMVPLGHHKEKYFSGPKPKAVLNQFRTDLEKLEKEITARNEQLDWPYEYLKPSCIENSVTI
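Purified human 12hLO (150 nM final) in 25 mM Hepes, 0.01% Triton X-100, pH 7.0 was preincubated 15 min at room temperature with compound. Then 40 uM arachidonic acid was added, 30 min. Hydroperoxide was read by Fe-XO absorbance ratio 573/405 nm.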
Sfp PPTase inh – qHTS Assay for Inhibitors of Bacillus subtilis Sfp phosphopantetheinyl transferase (PPTase); Biochemical Sfp PPTase activity, qHTS; Potency, µM, hits mostly inhibitors; hit rate 3.5% among 310,000; AID 1490, 2009;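 also: the enzyme is Sfp with the accession as filed and its product quenches rhodamine fluorescence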
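Sfp 15 nM + cpd, 15 min RT; start w/ rhodamine-CoA 5 uM, BHQ-2-YbbR 12.5 uM (final); 50 mM Hepes pH 7.6, 10 mM MgCl2, 0.01% NP-40, 0.01% BSA; read 525/598 nm at 0 and 30 min.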
VDR inhibitor – Inhibitors of the vitamin D receptor (VDR): qHTS | VDR-SRC2-3 peptide fluorescence polarization, 2 h | Potency, µM, most hits filed as inhibitors | hit rate 0.93% among 400,000
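Two reagent solutions held at 4 deg C in the dark were dispensed, compounds pinned at 23 nl, and the mixture incubated 2 h at room temperature. Read-out: fluorescence polarization of VDR–SRC2-3 peptide binding.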
Each line names hits and unclear results; the compound was inactive in the other large screens. Calls follow the shape of the dose curve; as a rule, active = well fitted curve in the direction sought with a large enough effect; inconclusive = small, poorly fitted or top-dose-only effect, or another doubt; inactive = no such curve, though single readings can be large; an effect the other way counts as inactive or inconclusive.

CN1CCN(C(CNC(=O)c2ccc(F)cc2)c2ccc3c(c2)OCO3)CC1 (configuration not stated)	none (no result: PLK1 PBD inh, Sfp PPTase inh)
Oc1ccccc1-c1cc(-c2ccco2)[nH]n1	12-LOX inh 20µM
COc1ccc(-n2cnc3cc(NCc4cccs4)ccc32)cc1	PLK1 PBD inh 27µM
C=CCNC(=O)c1onc(CSc2cccc(Cl)c2)c1C(=O)O	12-LOX inh inconclusive
Cc1c(C)c2c(OCC(=O)O)cc3c(c2oc1=O)CCC(C)(C)O3	none
Cc1cccc(C)c1NC(=S)NC(C)CCc1ccccc1 (configuration not stated)	12-LOX inh 40µM
O=C(c1cc(O)c(O)c([N+](=O)[O-])c1)c1ccccc1F	12-LOX inh inconclusive (no result: Sfp PPTase inh)
COC(=O)c1cc(Cl)c(NC(=O)C(C)C)cc1OC	none
CN(C)c1ccc(C(c2nnnn2C(C)(C)C)N2CCN(C(=O)c3ccco3)CC2)cc1 (configuration not stated)	VDR inhibitor 15.8µM
CNC(=O)[C@@H](C1CCCCC1)N1CCC[C@H]1C(=O)N1CCN(CCOC)CC1	12-LOX inh 16µM (no result: PLK1 PBD inh, Sfp PPTase inh, VDR inhibitor)
COCCN1C(=O)[C@H]2CN(Cc3ccccc3Cl)C[C@H]2C1=O	none (no result: PLK1 PBD inh, Sfp PPTase inh, VDR inhibitor)
Cc1ccc(NC(=O)CN(C)Cc2cc(=O)n3ccsc3n2)cc1	none
COCCNC(=O)Cc1c(C)c2c(cc(C)c3c(C(C)(C)C)coc32)oc1=O	none
CC(NC(=O)Cc1ccccc1)C12CC3CC(CC(C3)C1)C2 (configuration not stated)	none (no result: PLK1 PBD inh, Sfp PPTase inh, VDR inhibitor)
COc1ccc(-c2nnc(SCC(C)C)o2)cc1	none
CC1CCN(c2ccc(S(=O)(=O)NC3=NCCCCC3)cc2[N+](=O)[O-])CC1	none
COc1ccc(CNc2cc(-c3ccoc3)ncn2)c(OC)c1	12-LOX inh inconclusive, Sfp PPTase inh 45µM, VDR inhibitor 11µM (no result: PLK1 PBD inh)
Cc1oc(-c2ccc(Cl)cc2)nc1CN1CCCN(C(=O)c2ccco2)CC1	none
CC1(c2ccccc2)N(Cc2ccccc2F)C(=O)OC12CCN(C(=O)CCc1ccccn1)CC2 (configuration not stated)	none (no result: PLK1 PBD inh, Sfp PPTase inh, VDR inhibitor)
CCCCNc1nc2c(S(=O)(=O)c3ccc(C)c(C)c3)nnn2c2ccsc12	none (no result: PLK1 PBD inh, Sfp PPTase inh)
COc1ccccc1N(O)C1CC(=O)N(c2ccc(F)cc2)C1=O (configuration not stated)	PLK1 PBD inh 5.3µM, Sfp PPTase inh inconclusive, VDR inhibitor inconclusive
O=C(O)c1cccc(-n2cccc2/C=C2/NC(=O)N(c3cccc(Cl)c3)C2=O)c1	PLK1 PBD inh inconclusive, Sfp PPTase inh 45µM
CC(=O)c1ccccc1NC(=O)COC(=O)c1c(C)nn(-c2ccccc2)c1C	none (no result: Sfp PPTase inh)
NC(=S)c1ccc(S(N)(=O)=O)cc1	12-LOX inh 3.16µM (no result: PLK1 PBD inh, Sfp PPTase inh, VDR inhibitor)
O=C(CCl)Nc1nc(-c2ccco2)c(-c2ccco2)s1	PLK1 PBD inh inconclusive, 12-LOX inh inconclusive, Sfp PPTase inh 45µM
COc1ccc(CC(=O)OCn2nnc3ccccc3c2=O)cc1	none
COc1ccc(OCC(O)CN2CCN(Cc3ccc4c(c3)OCO4)CC2)cc1 (configuration not stated)	none
Cc1cc([N+](=O)[O-])nn1CCCC(=O)Nc1sc2c(c1C(N)=O)CCC(C)C2 (configuration not stated)	none
O=C(Nc1cccc(C(F)(F)F)c1)Nc1nnc(N2CCCCC2)s1	none (no result: PLK1 PBD inh, Sfp PPTase inh)
COc1ccc(C(=O)CCN2CCC(C)CC2)cc1	PLK1 PBD inh inconclusive, VDR inhibitor 79µM
COc1ccc(/C=C/C(O)=C2/C(=O)N(C)C3(C)CC2c2ccccc2O3)cc1 (configuration not stated)	Sfp PPTase inh inconclusive
COc1ccc(C2NC(=S)NC(C)=C2C(=O)N2CCOCC2)cc1 (configuration not stated)	Sfp PPTase inh inconclusive
C=CCN1C(=O)/C(=C2/Sc3ccccc3N2CCCS(=O)(=O)O)SC1=S	PLK1 PBD inh 11µM, 12-LOX inh inconclusive, Sfp PPTase inh 45µM
COc1ccc(C(=O)Nc2ccc(S(=O)(=O)Nc3cnc4ccccc4n3)cc2)cc1	none
CCOc1ccc(N2C(=O)CC(N3CCc4ccccc43)C2=O)cc1 (configuration not stated)	none
S=c1[nH]nc(COc2ccccc2)n1/N=C/c1ccccn1	12-LOX inh 1.58µM
COc1ccc(OC)c(NC(=O)c2ccc(CN(c3cc(Cl)ccc3C)S(=O)(=O)c3ccccc3)cc2)c1	Sfp PPTase inh 79µM
O=C(/C=C/c1ccc(-c2ccccc2Cl)o1)c1ccccc1	12-LOX inh 20µM (no result: PLK1 PBD inh, Sfp PPTase inh, VDR inhibitor)
c1ccc(Nc2ncnc3c2oc2ccccc23)cc1	12-LOX inh inconclusive, Sfp PPTase inh 79.4µM
O=C(NCCN1CCNC1=O)C1CCC(=O)N(CCc2ccccc2)C1 (configuration not stated)	none
Cc1nc2ccc([N+](=O)[O-])cc2nc1C	none
O=C(Nc1ccc2nc3n(c(=O)c2c1)CCCCC3)C(=O)N1CCN(c2ccc(F)cc2)CC1	PLK1 PBD inh 6.7µM, VDR inhibitor inconclusive
CC1=CCC2C(=O)N(c3ccc(C(=O)N4CCCCCC4)cc3)C(=O)C2C1 (configuration not stated)	PLK1 PBD inh 17µM
COc1cc(NC(=O)c2ccc(Cl)cc2)c(OC)cc1NC(=O)CN1CCCCC1	PLK1 PBD inh 30µM
COc1cc(C(=O)NC(=S)NC(C)C)cc(OC)c1OC	12-LOX inh 35.5µM
CCc1ccc(-c2c(C)sc(NC(=O)C3CCC3)c2C#N)cc1	none
COc1cccc(CCC(=O)N2CCC(Cc3nc(-c4cccc(OC)c4)no3)CC2)c1	none (no result: PLK1 PBD inh, Sfp PPTase inh, VDR inhibitor)
CCN(Cc1ccncc1)C(=O)c1cc(COc2ccc(F)cc2Cl)on1	none
O=C(CCN1CCN(c2ccccc2)CC1)N/N=C/c1ccc(O)c(O)c1O	PLK1 PBD inh 11µM, 12-LOX inh inconclusive, Sfp PPTase inh 8.9µM
CC(C)(C)S(=O)(=O)/C(C#N)=C/c1sccc1C1OCCO1	PLK1 PBD inh 21µM, VDR inhibitor inconclusive
Cc1cc(C)cc(NC(=O)CSc2cc(C)[nH]c(=O)n2)c1	none (no result: PLK1 PBD inh, Sfp PPTase inh)
Nc1nnc2cc(F)ccc2n1	none (no result: Sfp PPTase inh, VDR inhibitor)
Cc1c(-c2ccccc2)c(=O)oc2cc(OS(=O)(=O)c3ccc(Br)cc3)ccc12	none (no result: PLK1 PBD inh, Sfp PPTase inh, VDR inhibitor)
CC1CCN(C(=O)/C(=C\c2ccco2)NC(=O)c2ccccc2)CC1	12-LOX inh inconclusive
CC(=O)Sc1nc(-c2ccccc2)[nH]c1S(=O)(=O)c1ccc(C)cc1	PLK1 PBD inh 3µM, Sfp PPTase inh 2.5µM, VDR inhibitor inconclusive (no result: 12-LOX inh)
CN(C)c1ccc(CN2CCC3(COc4ccccc4C(=O)N3)C2)cc1 (configuration not stated)	none (no result: PLK1 PBD inh, Sfp PPTase inh, VDR inhibitor)
C[C@H](CO)N1C[C@H](C)[C@@H](CN(C)C(=O)NC2CCCCC2)Oc2c(NC(=O)C3CCCCC3)cccc2C1=O	none (no result: Sfp PPTase inh)
